# From paper PMC7862700, “An all-to-all approach to the identification of sequence-specific readers for epigenetic DNA modifications on cytosine”
# Tests used:
# Assay in all cases: DAPPL (digital affinity profiling via proximity ligation, sequencing); 10 mM Tris-HCl pH 7.5, 50 mM NaCl, 1 mM DTT, 4% glycerol, room temperature, 30 min; GST-TFs on glutathione beads, 16-mer random dsDNA library, 0.1% formaldehyde crosslink after washing; high values mean tight binding
# FEV = target: T1, FEV (Homo sapiens, UniProt Q99581 1-238); details: protein: recombinant; tags: N-terminal GST; dsDNA, one strand shown
# T1 sequence: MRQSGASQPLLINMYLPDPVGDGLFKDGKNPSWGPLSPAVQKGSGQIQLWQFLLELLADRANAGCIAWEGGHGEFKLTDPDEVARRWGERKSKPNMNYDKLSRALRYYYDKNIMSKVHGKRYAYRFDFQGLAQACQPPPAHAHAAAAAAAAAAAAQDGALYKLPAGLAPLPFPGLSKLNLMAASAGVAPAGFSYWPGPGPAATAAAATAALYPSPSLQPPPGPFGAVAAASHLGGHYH
# Method in brief: (§1)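 Beads coated with glutathione captured GST-fused human transcription factors that had been expressed in yeast, and the factors were then given DNA barcodes and pooled with a tag-only sample. The pools were incubated with 200 nmole of a random double-stranded 16-mer DNA library in Tris/NaCl/DTT/glycerol buffer for 30 min at room temperature, washed, crosslinked with 0.1% formaldehyde and proximity-ligated with BsaI/T4 ligase at 37 °C for 1 h. PCR amplification and Illumina NextSeq500 sequencing came last. Binding signal is each hexamer's read frequency for a factor divided by its frequency for the tag-only sample.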
# ETV5 = ETV5 (Homo sapiens, UniProt P41161 1-510); details: protein: recombinant; tags: N-terminal GST; dsDNA, one strand shown
# Method in brief: as §1
# HSF1 = HSF1 (Homo sapiens, UniProt Q00613 1-529); details: protein: recombinant; tags: N-terminal GST; chain copies: 3; dsDNA, one strand shown
# Method in brief: as §1
# SPIC = target: T2, SPIC (Homo sapiens, UniProt Q8N5J4 1-248); details: protein: recombinant; tags: N-terminal GST; dsDNA, one strand shown
# T2 sequence: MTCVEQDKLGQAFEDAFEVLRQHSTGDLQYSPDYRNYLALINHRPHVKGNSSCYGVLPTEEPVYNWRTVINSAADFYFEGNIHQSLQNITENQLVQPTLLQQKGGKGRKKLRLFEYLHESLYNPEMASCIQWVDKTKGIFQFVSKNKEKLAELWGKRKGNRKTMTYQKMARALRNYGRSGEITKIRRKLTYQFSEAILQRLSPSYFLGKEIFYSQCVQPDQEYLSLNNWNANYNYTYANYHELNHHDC
# Method in brief: as §1
# ELF4 = ELF4 (Homo sapiens, UniProt Q99607 1-663); details: protein: recombinant; tags: N-terminal GST; dsDNA, one strand shown
# Method in brief: as §1
# ELK4 = target: T3, ELK4 (Homo sapiens, UniProt P28324-2 1-405); details: protein: recombinant; tags: N-terminal GST; dsDNA, one strand shown
# T3 sequence: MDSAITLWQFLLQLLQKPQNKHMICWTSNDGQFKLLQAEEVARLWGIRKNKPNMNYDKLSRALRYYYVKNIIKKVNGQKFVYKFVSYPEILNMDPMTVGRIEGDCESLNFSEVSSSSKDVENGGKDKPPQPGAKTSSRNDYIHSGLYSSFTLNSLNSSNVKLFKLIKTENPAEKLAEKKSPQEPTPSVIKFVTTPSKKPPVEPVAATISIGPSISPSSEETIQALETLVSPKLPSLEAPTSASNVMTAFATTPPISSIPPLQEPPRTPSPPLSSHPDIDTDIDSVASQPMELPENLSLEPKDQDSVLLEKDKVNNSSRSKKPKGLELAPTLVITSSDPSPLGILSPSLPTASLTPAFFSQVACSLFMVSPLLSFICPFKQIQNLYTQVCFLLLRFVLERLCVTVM
# Method in brief: as §1
# ETV2 = target: T4, ETV2 (Homo sapiens, UniProt O00321 1-342); details: protein: recombinant; tags: N-terminal GST; dsDNA, one strand shown
# T4 sequence: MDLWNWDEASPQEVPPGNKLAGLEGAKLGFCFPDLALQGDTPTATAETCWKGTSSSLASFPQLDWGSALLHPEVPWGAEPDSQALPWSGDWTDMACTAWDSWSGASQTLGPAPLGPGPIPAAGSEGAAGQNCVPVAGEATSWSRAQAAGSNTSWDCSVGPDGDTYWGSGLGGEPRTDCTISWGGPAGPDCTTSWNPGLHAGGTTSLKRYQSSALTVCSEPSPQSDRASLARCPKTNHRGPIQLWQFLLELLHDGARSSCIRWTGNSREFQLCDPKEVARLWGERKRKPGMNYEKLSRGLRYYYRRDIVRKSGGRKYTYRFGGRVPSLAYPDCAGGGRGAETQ
# Method in brief: as §1
# ELF3 = target: T5, ELF3 (Homo sapiens, UniProt P78545 1-371); details: protein: recombinant; tags: N-terminal GST; dsDNA, one strand shown
# T5 sequence: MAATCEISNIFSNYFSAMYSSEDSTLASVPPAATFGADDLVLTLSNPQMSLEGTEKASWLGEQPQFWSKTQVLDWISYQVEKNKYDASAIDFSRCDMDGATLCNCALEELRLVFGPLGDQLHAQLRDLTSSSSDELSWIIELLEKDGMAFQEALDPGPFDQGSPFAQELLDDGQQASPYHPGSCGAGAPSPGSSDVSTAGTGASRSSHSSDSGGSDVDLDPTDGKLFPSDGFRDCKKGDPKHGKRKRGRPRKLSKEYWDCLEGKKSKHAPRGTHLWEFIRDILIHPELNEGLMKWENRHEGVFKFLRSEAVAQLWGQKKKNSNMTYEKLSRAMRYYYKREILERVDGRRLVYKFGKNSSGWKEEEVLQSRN
# Method in brief: as §1
# CRX = CRX (Homo sapiens, UniProt O43186 1-299); details: protein: recombinant; tags: N-terminal GST; dsDNA, one strand shown
# Method in brief: as §1
# ETV1 = ETV1 (Homo sapiens, UniProt P50549 1-477); details: protein: recombinant; tags: N-terminal GST; dsDNA, one strand shown
# Method in brief: as §1
# ERF = target: T6, ERF (Homo sapiens, UniProt P50548 1-548); details: protein: recombinant; tags: N-terminal GST; dsDNA, one strand shown
# T6 sequence: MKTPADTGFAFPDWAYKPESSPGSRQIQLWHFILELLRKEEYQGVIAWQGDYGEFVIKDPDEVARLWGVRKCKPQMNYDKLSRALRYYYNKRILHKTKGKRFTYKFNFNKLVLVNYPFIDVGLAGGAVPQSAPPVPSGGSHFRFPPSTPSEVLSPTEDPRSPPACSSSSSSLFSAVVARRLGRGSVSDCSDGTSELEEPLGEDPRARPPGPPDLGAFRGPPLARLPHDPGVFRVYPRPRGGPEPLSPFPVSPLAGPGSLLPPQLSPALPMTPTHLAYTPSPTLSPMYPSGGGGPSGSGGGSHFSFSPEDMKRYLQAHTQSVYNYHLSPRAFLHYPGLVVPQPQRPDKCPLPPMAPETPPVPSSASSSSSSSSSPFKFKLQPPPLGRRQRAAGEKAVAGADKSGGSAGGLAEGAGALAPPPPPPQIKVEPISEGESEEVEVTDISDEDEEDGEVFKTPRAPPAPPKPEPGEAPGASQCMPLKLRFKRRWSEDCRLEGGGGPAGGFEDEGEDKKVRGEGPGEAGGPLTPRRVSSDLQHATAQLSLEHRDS
# Method in brief: as §1
# ETV3L = target: T7, ETV3L (Homo sapiens, UniProt Q6ZN32 1-361); details: protein: recombinant; tags: N-terminal GST; dsDNA, one strand shown
# T7 sequence: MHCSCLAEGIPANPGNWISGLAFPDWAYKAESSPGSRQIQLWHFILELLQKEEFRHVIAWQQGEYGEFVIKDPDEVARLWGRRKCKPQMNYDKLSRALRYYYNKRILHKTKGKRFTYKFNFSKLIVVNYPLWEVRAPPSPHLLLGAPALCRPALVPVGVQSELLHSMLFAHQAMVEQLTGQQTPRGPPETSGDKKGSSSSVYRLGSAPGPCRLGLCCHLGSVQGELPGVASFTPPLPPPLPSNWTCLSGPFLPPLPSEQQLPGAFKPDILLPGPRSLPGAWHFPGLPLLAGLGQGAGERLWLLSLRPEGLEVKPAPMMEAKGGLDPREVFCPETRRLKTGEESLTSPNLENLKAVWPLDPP
# Method in brief: as §1
# ETS2 = target: T8, ETS2 (Homo sapiens, UniProt P15036 1-469); details: protein: recombinant; tags: N-terminal GST; dsDNA, one strand shown
# T8 sequence: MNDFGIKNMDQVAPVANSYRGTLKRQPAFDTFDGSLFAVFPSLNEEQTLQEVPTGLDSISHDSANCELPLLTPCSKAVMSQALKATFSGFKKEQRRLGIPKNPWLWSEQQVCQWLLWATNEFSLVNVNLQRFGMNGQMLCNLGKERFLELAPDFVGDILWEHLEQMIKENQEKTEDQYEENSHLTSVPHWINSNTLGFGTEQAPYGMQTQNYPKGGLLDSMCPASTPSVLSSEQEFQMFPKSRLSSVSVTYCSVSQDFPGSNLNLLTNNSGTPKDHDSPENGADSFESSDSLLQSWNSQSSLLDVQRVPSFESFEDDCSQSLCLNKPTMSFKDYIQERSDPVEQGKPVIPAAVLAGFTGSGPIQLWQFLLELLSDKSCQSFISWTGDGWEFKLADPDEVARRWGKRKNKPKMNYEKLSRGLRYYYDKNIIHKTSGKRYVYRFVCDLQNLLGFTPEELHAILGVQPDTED
# Method in brief: as §1
# SPDEF = target: T9, SPDEF (Homo sapiens, UniProt O95238 1-335); details: protein: recombinant; tags: N-terminal GST; dsDNA, one strand shown
# T9 sequence: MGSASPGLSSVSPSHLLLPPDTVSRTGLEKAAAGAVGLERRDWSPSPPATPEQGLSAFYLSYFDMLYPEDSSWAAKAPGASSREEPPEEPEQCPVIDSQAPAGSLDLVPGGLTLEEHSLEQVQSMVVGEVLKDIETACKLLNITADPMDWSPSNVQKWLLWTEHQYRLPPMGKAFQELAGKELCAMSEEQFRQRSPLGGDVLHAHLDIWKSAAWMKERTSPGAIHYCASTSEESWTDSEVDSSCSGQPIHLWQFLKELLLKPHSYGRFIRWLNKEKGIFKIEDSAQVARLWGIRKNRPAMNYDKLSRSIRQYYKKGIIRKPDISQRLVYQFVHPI
# Method in brief: as §1
# ETV7 = target: T10, ETV7 (Homo sapiens, UniProt Q9Y603 1-341); details: protein: recombinant; tags: N-terminal GST; dsDNA, one strand shown
# T10 sequence: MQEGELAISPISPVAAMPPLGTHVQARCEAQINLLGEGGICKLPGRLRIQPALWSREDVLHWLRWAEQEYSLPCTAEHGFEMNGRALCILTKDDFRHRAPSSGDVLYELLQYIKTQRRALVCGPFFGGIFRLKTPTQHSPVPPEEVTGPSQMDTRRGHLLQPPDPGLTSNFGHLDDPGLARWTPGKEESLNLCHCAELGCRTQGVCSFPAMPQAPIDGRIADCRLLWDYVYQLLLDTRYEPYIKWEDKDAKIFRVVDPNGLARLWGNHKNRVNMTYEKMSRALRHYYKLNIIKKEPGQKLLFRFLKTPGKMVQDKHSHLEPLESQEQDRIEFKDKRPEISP
# Method in brief: as §1
# ELF5 = target: T11, ELF5 (Homo sapiens, UniProt Q9UKW6-2 1-255); details: protein: recombinant; tags: N-terminal GST; dsDNA, one strand shown
# T11 sequence: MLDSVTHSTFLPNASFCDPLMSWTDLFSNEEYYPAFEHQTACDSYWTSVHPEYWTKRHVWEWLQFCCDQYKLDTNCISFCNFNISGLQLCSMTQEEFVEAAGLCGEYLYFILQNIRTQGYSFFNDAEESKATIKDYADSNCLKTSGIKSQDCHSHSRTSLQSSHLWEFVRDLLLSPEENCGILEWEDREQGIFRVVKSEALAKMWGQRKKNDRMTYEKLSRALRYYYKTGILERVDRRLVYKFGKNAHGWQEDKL
# Method in brief: as §1
# ETV3 = target: T12, ETV3 (Homo sapiens, UniProt P41162-2 1-143); details: protein: recombinant; tags: N-terminal GST; dsDNA, one strand shown
# T12 sequence: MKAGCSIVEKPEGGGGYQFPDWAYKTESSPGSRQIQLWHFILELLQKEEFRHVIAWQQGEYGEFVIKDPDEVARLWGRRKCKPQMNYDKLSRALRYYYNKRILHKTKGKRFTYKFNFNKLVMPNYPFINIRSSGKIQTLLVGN
# Method in brief: as §1
# ETV6 = ETV6 (Homo sapiens, UniProt P41212 1-452); details: protein: recombinant; tags: N-terminal GST; dsDNA, one strand shown
# Method in brief: as §1
# Sequence of ETV1 (P50549 whole entry): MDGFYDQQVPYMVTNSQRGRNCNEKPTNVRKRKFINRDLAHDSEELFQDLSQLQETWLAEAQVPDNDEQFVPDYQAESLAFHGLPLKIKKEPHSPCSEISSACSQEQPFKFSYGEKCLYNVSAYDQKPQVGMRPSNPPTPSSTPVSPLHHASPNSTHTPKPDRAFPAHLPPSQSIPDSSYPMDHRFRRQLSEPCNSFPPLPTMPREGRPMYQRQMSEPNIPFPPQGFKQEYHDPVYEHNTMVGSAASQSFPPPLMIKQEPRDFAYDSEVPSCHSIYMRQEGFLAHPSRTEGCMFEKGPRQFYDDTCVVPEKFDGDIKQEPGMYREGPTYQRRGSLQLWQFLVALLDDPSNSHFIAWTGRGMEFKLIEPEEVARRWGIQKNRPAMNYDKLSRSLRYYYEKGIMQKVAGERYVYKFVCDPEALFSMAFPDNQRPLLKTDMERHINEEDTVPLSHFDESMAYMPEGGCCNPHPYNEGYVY
# Sequence of ELF4 (Q99607 whole entry): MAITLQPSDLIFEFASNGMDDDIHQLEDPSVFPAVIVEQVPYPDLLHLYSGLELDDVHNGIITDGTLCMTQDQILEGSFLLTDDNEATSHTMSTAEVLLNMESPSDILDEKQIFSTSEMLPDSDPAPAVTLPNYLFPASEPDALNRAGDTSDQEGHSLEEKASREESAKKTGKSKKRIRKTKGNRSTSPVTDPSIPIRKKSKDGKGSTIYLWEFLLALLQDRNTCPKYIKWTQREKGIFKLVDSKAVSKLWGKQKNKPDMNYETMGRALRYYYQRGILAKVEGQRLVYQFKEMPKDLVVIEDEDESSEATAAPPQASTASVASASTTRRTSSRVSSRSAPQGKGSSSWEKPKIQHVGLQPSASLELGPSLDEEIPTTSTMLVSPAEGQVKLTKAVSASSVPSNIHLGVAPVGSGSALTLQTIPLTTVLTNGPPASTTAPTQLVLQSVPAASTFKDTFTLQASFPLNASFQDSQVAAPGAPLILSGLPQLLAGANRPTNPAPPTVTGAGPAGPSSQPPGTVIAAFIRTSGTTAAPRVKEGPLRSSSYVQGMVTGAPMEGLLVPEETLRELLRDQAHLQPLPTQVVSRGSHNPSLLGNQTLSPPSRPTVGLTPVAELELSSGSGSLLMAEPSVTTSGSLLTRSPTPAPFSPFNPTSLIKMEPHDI
# Sequence of CRX (O43186 whole entry): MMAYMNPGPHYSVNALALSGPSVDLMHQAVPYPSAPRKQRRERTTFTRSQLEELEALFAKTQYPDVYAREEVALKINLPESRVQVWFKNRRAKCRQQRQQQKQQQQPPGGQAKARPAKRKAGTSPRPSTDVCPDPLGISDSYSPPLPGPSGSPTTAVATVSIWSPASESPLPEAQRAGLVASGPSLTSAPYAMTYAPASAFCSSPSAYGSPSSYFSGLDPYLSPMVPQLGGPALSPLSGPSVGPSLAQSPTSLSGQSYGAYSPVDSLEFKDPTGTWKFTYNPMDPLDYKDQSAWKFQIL
# Sequence of ETV6 (P41212 whole entry): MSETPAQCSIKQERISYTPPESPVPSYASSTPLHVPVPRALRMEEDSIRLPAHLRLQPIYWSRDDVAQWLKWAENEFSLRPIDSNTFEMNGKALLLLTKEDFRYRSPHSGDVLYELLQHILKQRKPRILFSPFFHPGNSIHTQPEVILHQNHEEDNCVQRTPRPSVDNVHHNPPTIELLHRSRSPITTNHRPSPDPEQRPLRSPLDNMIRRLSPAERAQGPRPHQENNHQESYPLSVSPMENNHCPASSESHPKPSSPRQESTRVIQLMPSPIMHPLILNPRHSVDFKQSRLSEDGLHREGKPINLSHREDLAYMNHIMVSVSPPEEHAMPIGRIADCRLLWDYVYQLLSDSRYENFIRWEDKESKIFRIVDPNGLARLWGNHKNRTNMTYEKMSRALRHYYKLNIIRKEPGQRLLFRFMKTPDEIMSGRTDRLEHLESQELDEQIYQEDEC
# Sequence of ETV5 (P41161 whole entry): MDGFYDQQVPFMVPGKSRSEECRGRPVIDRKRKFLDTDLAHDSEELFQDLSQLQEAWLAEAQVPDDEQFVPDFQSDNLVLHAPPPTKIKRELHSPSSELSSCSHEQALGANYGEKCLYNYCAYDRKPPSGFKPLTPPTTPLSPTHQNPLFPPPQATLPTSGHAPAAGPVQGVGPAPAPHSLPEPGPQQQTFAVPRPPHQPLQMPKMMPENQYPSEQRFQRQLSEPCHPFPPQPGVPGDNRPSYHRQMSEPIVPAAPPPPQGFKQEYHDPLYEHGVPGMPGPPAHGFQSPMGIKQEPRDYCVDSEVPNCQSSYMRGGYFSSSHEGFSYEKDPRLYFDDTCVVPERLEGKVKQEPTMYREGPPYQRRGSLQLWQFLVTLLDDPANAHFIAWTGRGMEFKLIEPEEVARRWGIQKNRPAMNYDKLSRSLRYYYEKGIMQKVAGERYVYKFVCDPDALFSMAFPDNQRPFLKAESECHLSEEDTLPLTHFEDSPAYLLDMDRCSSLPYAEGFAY
# Sequence of HSF1 (Q00613 whole entry): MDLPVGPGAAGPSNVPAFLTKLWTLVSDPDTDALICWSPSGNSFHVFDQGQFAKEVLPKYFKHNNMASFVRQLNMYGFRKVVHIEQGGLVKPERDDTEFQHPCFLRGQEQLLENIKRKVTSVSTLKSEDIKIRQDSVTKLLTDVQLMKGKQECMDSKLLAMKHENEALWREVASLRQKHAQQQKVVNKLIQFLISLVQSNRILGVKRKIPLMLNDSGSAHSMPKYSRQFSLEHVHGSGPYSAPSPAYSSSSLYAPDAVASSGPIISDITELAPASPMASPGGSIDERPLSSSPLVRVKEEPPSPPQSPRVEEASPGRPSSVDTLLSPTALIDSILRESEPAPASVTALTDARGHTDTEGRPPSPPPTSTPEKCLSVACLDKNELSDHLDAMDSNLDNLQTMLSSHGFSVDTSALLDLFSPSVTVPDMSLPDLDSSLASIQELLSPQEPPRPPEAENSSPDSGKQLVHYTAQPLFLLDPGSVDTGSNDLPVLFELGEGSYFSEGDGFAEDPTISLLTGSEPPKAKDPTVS
sequence,measurement,setting,value
CTCGCT,binding signal,FEV,"1.67 fold enrichment (6-mer frequency, TF over GST control)"
same,binding signal,ETV5,"1.66 fold enrichment (6-mer frequency, TF over GST control)"
same,binding signal,HSF1,"1.66 fold enrichment (6-mer frequency, TF over GST control)"
same,binding signal,SPIC,"1.76 fold enrichment (6-mer frequency, TF over GST control)"
same,binding signal,ELF4,"1.56 fold enrichment (6-mer frequency, TF over GST control)"
same,binding signal,ELK4,"1.68 fold enrichment (6-mer frequency, TF over GST control)"
same,binding signal,ETV2,"1.52 fold enrichment (6-mer frequency, TF over GST control)"
same,binding signal,ELF3,"1.83 fold enrichment (6-mer frequency, TF over GST control)"
same,binding signal,CRX,"1.37 fold enrichment (6-mer frequency, TF over GST control)"
same,binding signal,ETV1,"1.71 fold enrichment (6-mer frequency, TF over GST control)"
same,binding signal,ERF,"1.78 fold enrichment (6-mer frequency, TF over GST control)"
same,binding signal,ETV3L,"1.87 fold enrichment (6-mer frequency, TF over GST control)"
same,binding signal,ETS2,"1.67 fold enrichment (6-mer frequency, TF over GST control)"
same,binding signal,SPDEF,"1.62 fold enrichment (6-mer frequency, TF over GST control)"
same,binding signal,ETV7,"1.54 fold enrichment (6-mer frequency, TF over GST control)"
same,binding signal,ELF5,"1.55 fold enrichment (6-mer frequency, TF over GST control)"
same,binding signal,ETV3,"1.51 fold enrichment (6-mer frequency, TF over GST control)"
same,binding signal,ETV6,"1.64 fold enrichment (6-mer frequency, TF over GST control)"
